Assay results: PubChem BioAssay (NCI)
This is part of a sample that, as a whole, favours compounds with a hit. Of some 79,000 tested, about 15% had one in any assay. A number with no mark means an inactive call. Active and inactive are the calls of the source. Cut-off read from the data, not from the text of the source: active = growth inhibition above about 70%; inactive = the rest.

Key:
[1] = NCI Yeast Anticancer Drug Screen. Data for the rad50 strain (AID 155);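 note: 0% = growth of vehicle-only cultures of the same strain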; conditions: S. cerevisiae rad50 strain growth inhibition; at 50.0 µM; stronger effect = higher value
How it was run: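 Compounds were tested on a yeast strain with an engineered DNA damage repair alteration; the reported value is growth inhibition normalised to vehicle treatment.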

[2] = NCI Yeast Anticancer Drug Screen. Data for the mec2-1 strain (AID 157); conditions: S. cerevisiae mec2-1 strain, at 50.0 µM, stronger effect = higher value
How it was run: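 Strain: mec2-1 (DNA repair/cell cycle alteration). Compound exposure, then growth measured; inhibition expressed relative to vehicle.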

[3] = NCI Yeast Anticancer Drug Screen. Data for the sgs1 mgt1 strain (AID 161);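 note: 0% = growth of cultures given vehicle only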; conditions: S. cerevisiae sgs1 mgt1 strain, at 50.0 µM, stronger effect = higher value
How it was run: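 Mutant yeast exposed to compound; growth scored against vehicle-only wells.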

[4] = NCI Yeast Anticancer Drug Screen. Data for the cln2 rad14 strain (AID 165);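 note: 0% = growth equal to vehicle treated cultures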; conditions: S. cerevisiae cln2 rad14 strain, at 50.0 µM, stronger effect = higher value
How it was run: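 Compounds are applied to the cln2 rad14 yeast strain, and growth is then compared with that of vehicle-treated cultures to give inhibition.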

[5] = NCI Yeast Anticancer Drug Screen. Data for the bub3 strain (AID 167); conditions: S. cerevisiae bub3 mutant strain, at 50.0 µM, stronger effect = higher value
How it was run: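 Growth of a checkpoint-deficient yeast mutant is measured after compound exposure. Values represent inhibition relative to vehicle.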

[6] = NCI Yeast Anticancer Drug Screen. Data for the mlh1 rad18 strain (AID 175); conditions: S. cerevisiae mlh1 rad18 strain growth inhibition; at 50.0 µM; stronger effect = higher value
How it was run: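 Read-out is yeast growth inhibition, calculated against vehicle-only controls. The compound was applied to a strain engineered with DNA damage repair alterations.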

Structure (SMILES) | growth inhibition [1] | growth inhibition [2] | growth inhibition [3] | growth inhibition [4] | growth inhibition [5] | growth inhibition [6]
CN=C(NC)c1ccc(Cl)c(Cl)c1 | 8.1% | -5.4% | -0.9% | -31.2% | 10.9% | 11.8%
COc1cc([N+](=O)[O-])ccc1NC(=O)Nc1c(C)n(C)n(-c2ccccc2)c1=O | -17.1% | 1.75% | -8.3% | 92.6% (active) | 0.15% | 6.25%
O=C1OCC/C1=C1/Nc2ccccc2NC1=O | -13.1% | -24% | -8.1% | -22.2% | -16.4% | -13.8%
CC(=O)CC(=O)CCCCCCCCCCCC(=O)CC(C)=O | -5.15% | -15.4% | -5.45% | -0.1% | 13.5% | 10.4%
COC(=O)C(C)(C#N)/C(C)=C/C(C)C (stereo unspecified) | -12.7% | -20.9% | -12.8% | -3.9% | -24.8% | -33%
O=C(Nc1ccccc1)Oc1ccccc1C1CCCCC1 | 26.8% | 2.4% | 6% | 16.8% | -18.9% | -20%
COc1ccc(C2OC3=C(Nc4ccc(Cl)cc4N3)C2=O)cc1 (stereo unspecified) | -1.9% | 0.3% | 6.65% | 9.4% | -9.3% | 14.9%
NCc1ccc(Cl)cc1 | 8.65% | -2.65% | 11.4% | 25.8% | -2.2% | 14.2%
COc1ccc(N=Cc2ccc([N+](=O)[O-])cc2)cc1 | 27.9% | 0.75% | 15.2% | -22.4% | 9.9% | 36.1%
CN(C)C(=O)c1ccc(-c2ccccc2)cc1O | -10.3% | 20.2% | 0.05% | -18.1% | -10.1% | -4.65%
S=C1NNC2(C(=S)N1)c1ccccc1-c1ccccc12 | 32.4% | -11.2% | 14.6% | 5% | 3.2% | 55.4%
O=C(O)c1ccoc1-c1ccccc1 | 12.7% | -6.05% | 10.7% | -26.9% | -7.55% | 22.2%
Cn1cnc2cc([N+](=O)[O-])ccc21 | -9.6% | -7.95% | -32.2% | -24.6% | -9.6% | 8.8%
NC(=O)CCCc1ccc2oc3ccccc3c2c1 | 13.4% | -4.05% | 9.05% | 6.55% | 22.8% | 35.4%
CC(C)=CC(=O)n1nc2c(c1CC(C)C)C(=O)C(Nc1ccccc1)=CC2=O | 35.1% | 3.25% | 21% | 24.8% | 1.3% | 27.4%
CON(C)c1nc(N)c(C#N)c(C#N)c1C#N | 4.35% | -23.7% | 3.3% | 13.4% | 15% | 7.45%
CC(C)(S)CNCCSC(=O)c1ccccc1 | 2.8% | -0.2% | 23.1% | -16.1% | 63.5% | 30.1%
CCOC(=O)Nc1ccc(C2SCCN2C(=O)Nc2ccc(Cl)cc2)cc1 (stereo unspecified) | -9.5% | -14.3% | -9.45% | -5.65% | -7.7% | -11.3%
COc1ccccc1N=Nc1c(-c2cccs2)nn(C(=S)SC)c1C(F)(F)F | -3.5% | 10.2% | -21.6% | -3.9% | 18.7% | 30.8%
COC(=O)N/N=C(\C)c1sc(-c2nc(C)c(/C(C)=N/NC(=O)OC)s2)nc1C | 17.9% | 0.95% | -27.4% | -35.6% | 3.05% | 1.05%
CCOC(=O)NC(=O)c1cn(CCN2CCN(C(=O)CCCCCCCCCCNc3ncnc4nc[nH]c34)CC2)c(=O)[nH]c1=O | -18.5% | -6.75% | -12.8% | -25.6% | 0.05% | -14.2%

Structure (SMILES) | growth inhibition [1] | growth inhibition [2] | growth inhibition [3] | growth inhibition [4] | growth inhibition [5] | growth inhibition [6]
CC(=O)c1sc2c(c1OC(=O)c1ccc(Cl)cc1)c(=O)n(-c1ccccc1)c(=S)n2-c1ccccc1 | 9.55% | -8.9% | -11.2% | 7.95% | 11.9% | 9.05%
O=C(CN1C(=O)c2ccccc2C1=O)OCC1CCCN2CCCCC12 (stereo unspecified) | 16.6% | -3.3% | 4.9% | -3.55% | -6.25% | -29.4%
COc1ccc(C2=CC(=O)C(C)(C#N)CC2)cc1 (stereo unspecified) | 3.9% | 25.9% | -4% | 25.1% | 34% | 4.8%
O=C1CSc2ccncc2N1 | 13.8% | 2.9% | 13.5% | 11.4% | 15.2% | 24.1%
Oc1ccccc1-c1n[nH]c(=S)n1/N=C/c1ccc(-c2ccc(Br)cc2)o1 | -30.5% | -19.2% | -29.2% | -4.35% | -20.1% | -42.9%
CC(=O)OCCSSCCOC(C)=O | -4.9% | -26.4% | 13% | 6.55% | -1.9% | -3.75%
O=C(O)CSc1n[nH]c(-c2ccc(O)cc2)n1 | -18.3% | -7.25% | -7.5% | 18.6% | 4.95% | 37.2%
O=C1NC2(CCCCC2)N=C2C(Cl)CCCC12Cl (stereo unspecified) | -22.1% | -24.5% | -0.7% | 21% | -1.85% | -8.8%
CC(=O)CC(C)=NCCN=C(C)CC(C)=O.[Cu] | 86.2% (active) | 64.2% | 75.7% (active) | 84.4% (active) | 71.8% (active) | 82% (active)
O=C(O)c1cc(-c2ccccc2Cl)nc2ccccc12 | 10.7% | -6.55% | -8.3% | -10.7% | 19.8% | 0.45%
CCCCCCCCSC(SCCCCCCCC)=C1C(=O)N(c2ccccc2)N=C1C | -5.9% | -12.3% | 2.2% | 19.6% | -28.1% | -13%
O=c1cc(CSc2ncnc3nc[nH]c23)occ1O | -11.3% | -4.4% | -2.1% | 2.55% | 11.8% | 4.2%
O=C1COC(C(O)(c2ccccc2)c2ccccc2)C(=O)N1 (stereo unspecified) | -5.35% | -18.9% | -1.3% | -65% | -21.4% | 6.25%
CN(C)c1ncnc2c1ccn2CC(O)CO (stereo unspecified) | -2.7% | -11.1% | -8.55% | -54.5% | 3.1% | -2.85%
CC(C)=CCC(C)C | -12.1% | 3.85% | 6.85% | 7.9% | -12.6% | -3.85%
Nc1nc(N)c2nc3c(nc2n1)CCCC3 | -15.9% | -35.7% | -18.3% | 8.95% | -13.1% | -25.7%
CC1(O)C=CC2CCC1C2O (stereo unspecified) | 11.9% | -2.55% | 10% | 19.2% | 0.15% | 19.6%
Cc1ccc(C=C(C(=O)O)C(=O)O)o1 | -21.3% | -29.4% | -17.6% | -8.05% | -13.4% | -56.2%
Oc1ccc(O)c(CCCc2cc(O)ccc2O)c1 | 13.3% | 7.8% | -2.25% | 0.5% | 6.95% | 49.5%
O=C(CN1C(=O)c2cccc3c(Br)ccc(c23)C1=O)c1ccc(F)cc1 | -10.4% | -14.7% | 7.6% | 18.7% | -12% | 1.3%
